# Compound activity: PubChem, National Center for Advancing Translational Sciences (NCATS)
# In the library only some 7.1% were active in any assay of this set; here they are far more common.
# MCF10A rereplic = A quantitative high throughput screen for small molecules that induce DNA re-replication in MCF 10a normal breast cells; MCF 10A DNA re-replication, Hoechst nuclear intensity, 48 h; Potency, µM (highest dose often 46.1 µM), hits mostly activators; 2.9% of 350,000 active; AID 624296, 2012; note: nearly all actives have a fitted effect of over 50% in size
# p53 reactivator = qHTS assay for re-activators of p53 using a Luc reporter; H1299 p53-A138V BP100-luciferase reporter, luminescence, 24 h; Potency, µM (top dose mostly 92.2 µM), most hits filed as activators; 0.063% of 320,000 active; AID 504706, 2011; note: nearly all actives have a fitted effect of over 45% in size
#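 p53-null H1299 cells stably carrying temperature-sensitive p53-A138V and a BP100-luciferase reporter were pinned with compounds (4-point, 1:5 series) and held 24 hrs at 37 deg C. Luminescence was read 10 min after detection reagent.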
# ELG1 genotoxic = qHTS screen for small molecules that induce genotoxicity in human embryonic kidney (HEK293T) cells expressing luciferase-tagged ELG1; Potency, µM (highest dose often 46 µM), actives largely listed as activators; HEK293T ELG1-luciferase reporter, luminescence, 16 h; 1.3% of 330,000 active; note: nearly all actives have a fitted effect of over 60% in size
#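 HEK293T cells expressing luciferase-tagged ELG1 were treated with compound or DMSO for 16 hr at 37°C. Luciferase activity was then read after 30 min with ONE-Glo at room temperature; rising signal flags genetic stress.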
# ELG1 DNA repair = qHTS screen for small molecules that inhibit ELG1-dependent DNA repair in human embryonic kidney (HEK293T) cells expressing luciferase-tagged ELG1 | HEK293T ELG1-luciferase reporter, luminescence, 16 h; DNA damage induced by 5-fluorouridine | Potency, µM (highest dose often 46.1 µM), usual class: inhibitors | 2.3% of 330,000 active; note: nearly all actives have a fitted effect of over 55% in size
#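 Reporter activity after DNA damage by 5-fluorouridine is monitored. Compound-treated cells incubate 16 hr at 37 °C, then ONE-Glo is added for 30 min before luminescence reading.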
# SW480 rereplic = A quantitative high throughput screen for small molecules that induce DNA re-replication in SW480 colon adenocarcinoma cells. SW480 DNA re-replication, Hoechst DNA content imaging, 48 h. Potency, µM (doses to about 46.1 µM), hits mostly activators. 1.8% of 340,000 active. AID 624297, 2012; note: nearly all actives have a fitted effect of over 55% in size
#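 Image-based read-out: total Hoechst fluorescence of nuclei (405 nm excitation, 500-530 nm emission), with hits raising the fraction of high-intensity nuclei. SW480 colon cells incubated 48 hr with compounds at 37 C.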
# A-T KAP1 phos = qHTS Assay for Identifying a Potential Treatment of Ataxia-Telangiectasia | Potency, µM (highest dose often 57.5 µM), usual class: activators | AID 485349, 2010 | 0.19% of 320,000 active | F2112 A-T fibroblasts, KAP-1 phosphorylation AlphaLISA; neocarzinostatin DNA damage 30 min before lysis; note: nearly all actives have a fitted effect of over 45% in size
#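 hTERT-immortalized A-T patient fibroblasts (F2112), 500 cells/well in OPTI-MEM, 1% FBS, got compounds for 60 min, then NCS for 30 min at 37C. Lysates were then assayed for phospho-KAP-1 by AlphaLISA (anti-pKAP1 donor, anti-KAP1 acceptor beads), 6 hr at 25C.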
# Hits are given with their value; . = inactive; ? = inconclusive; / = not tested or not shown; [ ] = remark or other dose. Calls come from the whole dose curve; as a rule, active = well fitted curve in the direction sought with a large enough effect; inconclusive = small, poorly fitted or top-dose-only effect, or another doubt; inactive = no such curve, though single readings can be large; an effect the other way counts as inactive or inconclusive.
SMILES,MCF10A rereplic,p53 reactivator,ELG1 genotoxic,ELG1 DNA repair,SW480 rereplic,A-T KAP1 phos
CC1C(=O)C(C)C(c2cc(Br)ccc2O)NC1c1cc(Br)ccc1O (configuration not stated),23µM,/,/,/,?,/
CCN(CC)S(=O)(=O)c1ccc2c(c1)nc(-c1ccccn1)n2C,.,.,.,?,.,.
CCN1CCN(c2nc(Nc3cccc(OC)c3)nc(N)c2[N+](=O)[O-])CC1,.,.,.,.,16.4µM,.
COC(=O)c1ccc(N/N=C/c2cc([N+](=O)[O-])cc(OC)c2O)cc1,.,.,.,?,.,.
O=C(CCC(=O)Nc1ccc(Cl)cc1Cl)N/N=C/c1ccc([N+](=O)[O-])o1,?,.,.,?,4.61µM,.
COC(=O)C1(C)CN(S(=O)(=O)c2ccc(C)cc2)c2cc(OC)ccc2C1=O (configuration not stated),.,.,.,?,?,.
O=[N+]([O-])c1ccc(/C=C/c2ccc3cccc(O)c3n2)cc1,.,?,?,?,?,.
COc1cnc(-c2ccccn2)nc1Sc1ccccc1,.,.,.,?,?,.
COC(CNC(=O)C1CC(=O)N(CCc2ccc(C)cc2)C1)OC (configuration not stated),.,.,.,.,.,.
Cc1ccc(CN=C(N)Nc2nc(C)cc(C)n2)cc1,?,.,.,?,15µM,.
Cc1ccccc1NC(=O)c1ccc2c(c1)N(C)CCS2,.,/,?,?,.,.
O=C(Nc1ccccc1NC(=O)NC1CCCCC1)NC1CCCCC1,3.7µM,?,.,.,?,.
O=C(NN1C(=O)c2ccccc2NC1c1ccc([N+](=O)[O-])o1)c1ccc(Br)cc1 (configuration not stated),9.2µM,.,.,.,?,.
COc1ccc(/C=N/NC(=O)c2nc(-c3ccccc3)cc(-c3ccccc3)n2)cc1O,.,.,.,6.5µM,.,.
COc1ccc(Nc2nc(C(=O)N3CCc4cc(OC)c(OC)cc4C3)cs2)cc1,?,.,.,16µM,?,?
Cc1ccc(C2/C(=C(/O)c3cnn(-c4ccccc4)c3C)C(=O)C(=O)N2CCN2CCOCC2)o1 (configuration not stated),.,?,5.8µM,?,.,.
c1ccc2c(c1)oc1c(Nc3ccc4c(c3)OCCO4)ncnc12,?,.,.,?,.,.
Cc1nc2c(-c3ccc(F)cc3)cnn2c(N)c1-c1ccc(F)cc1,.,?,1.16µM,?,.,.
COc1ccc(C(=O)n2c(N)nc3ccccc32)cc1OC,.,?,?,?,.,.
C=C1C(=O)O[C@@H]2[C@H]1CC[C@H](C)[C@]1(O)CCC(=O)[C@@]21C,23.1µM,?,.,.,?,.
CC(C)(C)S(=O)(=O)/C(C#N)=N/Nc1ccc(C#N)cc1,.,.,.,18.3µM,.,.
Cc1ccc(S(=O)(=O)c2c(C)nn(C(C)(C)C)c2OC(=O)c2ccc(Br)o2)cc1,?,.,.,.,.,.
C=CC[C@@H](CC(=O)NCCO)C(=O)N[C@H](C)COC(=O)[C@@H](CC=C)Cc1ccc(F)cc1,.,.,.,.,.,.
Cc1nc2scc(C)n2c(=O)c1S(=O)(=O)NCc1ccc(F)cc1,.,.,.,.,.,.
CCN1C(=O)C(CC(=O)Nc2ccc(OC)cc2)N(CCc2ccccc2F)C1=S (configuration not stated),?,.,.,16.4µM,.,.
Cc1cc(=O)[nH]c(N/N=C/c2ccccn2)n1,?,?,?,?,4.1µM,.
Cc1cc(C)cc(OCCCCn2cncn2)c1,.,.,.,.,.,.
O=C1C2C3C=CC(CNS(=O)(=O)c4ccccc4[N+](=O)[O-])(O3)C2C(=O)N1c1ccccc1 (configuration not stated),21µM,.,.,.,?,.
